# An excerpt weighted towards active compounds, which were near 1.3% of everything screened.
# RXFP1 antag = RXFP1 (human) relaxin receptor antagonism; activity change, negative = inhibition, % at 57.5 µM; HEK293-RXFP1, relaxin-stimulated cAMP HTRF, 30 min; active compounds read low; hit rate 0.59% among 350,000;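 active = activity change of -60% or lower, but not beyond a set lower limit; inconclusive = change between -60% and -40%, or beyond the set limit; inactive = change above -40%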; note: % is set by controls: 0 for no effect and ±100 for the full control effect
# Target sequence (Q9HBX9 whole entry, looked up): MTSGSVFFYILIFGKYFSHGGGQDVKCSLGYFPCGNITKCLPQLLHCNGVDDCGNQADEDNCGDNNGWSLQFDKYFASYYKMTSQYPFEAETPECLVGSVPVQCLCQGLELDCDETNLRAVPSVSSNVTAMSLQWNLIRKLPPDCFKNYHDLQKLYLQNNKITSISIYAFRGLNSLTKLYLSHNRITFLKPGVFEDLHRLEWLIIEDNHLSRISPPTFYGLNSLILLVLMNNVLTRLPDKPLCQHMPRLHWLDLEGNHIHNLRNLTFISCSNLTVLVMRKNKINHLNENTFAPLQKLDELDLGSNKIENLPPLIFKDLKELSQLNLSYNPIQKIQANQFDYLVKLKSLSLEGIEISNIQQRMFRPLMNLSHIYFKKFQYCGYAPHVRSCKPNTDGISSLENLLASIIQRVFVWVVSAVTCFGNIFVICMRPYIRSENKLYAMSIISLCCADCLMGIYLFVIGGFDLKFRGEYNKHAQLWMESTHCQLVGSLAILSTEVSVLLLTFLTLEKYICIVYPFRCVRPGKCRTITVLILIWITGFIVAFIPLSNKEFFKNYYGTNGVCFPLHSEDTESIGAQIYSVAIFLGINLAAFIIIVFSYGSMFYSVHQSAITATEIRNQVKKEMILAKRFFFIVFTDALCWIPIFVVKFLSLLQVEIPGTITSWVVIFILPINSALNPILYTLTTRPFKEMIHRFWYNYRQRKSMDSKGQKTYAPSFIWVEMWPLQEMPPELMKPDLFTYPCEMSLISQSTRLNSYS
# gsp antag = antagonizes gsp, the McCune-Albright syndrome mutation | gsp-mutant cells, cAMP HTRF, 30 min | Potency, µM (titrated, usually from 76.9 µM), for the others: at the highest dose activity change, negative = inhibition, most hits filed as inhibitors | hit rate 0.4% among 340,000; calls by dose curve; cell line not stated here;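 note: intracellular cAMP measured with PDE inhibitor Ro 20-1724 present during compound exposure; potency is the fitted concentration of half-maximal effect; % is set by controls: 0 for no effect and ±100 for the full control effect; nearly all actives have a fitted effect of over 65% in size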
#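 Measurement of cellular cAMP by homogeneous time-resolved fluorescence following a 30 min compound exposure at 37C. The PDE inhibitor […] was present throughout; the assay buffer was DPBS with 0.05% BSA and 0.005% Tween 20.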
# Akt phos inh = Akt phosphorylation inhibition; hit rate 0.32% among 360,000; AID 651550; Neuro2A IGF-stimulated pAkt S473 HTRF, 20 min; active compounds read low; activity change, % for hits at 50 µM; in the data active = activity change below about -80%; inconclusive = mostly about -51% to -80%; note: % is set by controls: 0 for no effect and ±100 for the full control effect
#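 Single-point screen (50 µM final compound) in Neuro2A cells stimulated 20 min with 6 nM IGF at 37 deg C. After lysis, Ser473-phosphorylated Akt read by HTRF (ex 330 nm, em 615/665 nm) as the 665/615 ratio.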
# gsp ag = agonists of gsp mutant (McCune-Albright syndrome). Potency, µM (top dose mostly 76.9 µM), inactives show at the highest dose activation (cAMP increase), hits mostly activators. hit rate 0.13% among 340,000. gsp mutant cells, cAMP HTRF, 30 min. AID 624287; active = well fitted activation curve with a large enough effect; inconclusive = small, poorly fitted or top-dose-only effect, or another doubt; inactive = no such curve, though single readings can be large or run the other way; cell line not stated here;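 note: phosphodiesterase inhibitor Ro 20-1724 added with compounds to block cAMP breakdown; potency is the fitted concentration of half-maximal effect; nearly all actives have a fitted effect of over 60% in size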
#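 Cells stably selected in G418 were plated at 2000/well, grown 16-24 hr, then given compounds in DMSO with the PDE inhibitor […] (300 uM solution added) for 30 min at 37C; cAMP was read by HTRF.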
# RXFP1 agonist = agonists of human relaxin receptor RXFP1. HEK293T-RXFP1 cAMP TR-FRET, 30 min; response scale: percent of porcine relaxin response, buffer zero. Potency, µM (highest dose often 57.5 µM), for inactives: at the highest dose activation, usual class: activators. hit rate 0.3% among 370,000; active = well fitted activation curve with a large enough effect; inconclusive = small, poorly fitted or top-dose-only effect; note: potency is the fitted concentration of half-maximal effect; % is set by controls: 0 for no effect and ±100 for the full control effect; nearly all actives have a fitted effect of over 60% in size
#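 Agonist response is measured as cAMP accumulation in an RXFP1-transfected HEK293T line under PDE4 inhibition. Values are scaled between buffer-only and 29 nM porcine relaxin, and EC50s come from standard Hill equation fits.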
# The depositor's hits bear a star; i = inactive; u = inconclusive; x = no result given; [ ] = another dose, or the depositor's remark.
SMILES,RXFP1 antag,gsp antag,Akt phos inh,gsp ag,RXFP1 agonist
COc1ccc(C(=O)Nc2nc3c(s2)CCCC3)cc1Cl,-71*,x,x,x,1%
Cc1cccc(-n2c(-c3csc(C(C)C)c3)n[nH]c2=S)c1,-71*,-30%,i,17%,0%
CN1CCC(NCCC(c2ccc(F)cc2)c2ccc(Cl)cc2)CC1 (stereo not given),-86*,11%,i,-2%[15.4 µM],0%
Cc1ccc(NC(=O)Cn2c(=O)n(-c3ccccc3)c(=O)c3ccc(C(=O)NCc4ccc5c(c4)OCO5)cc32)cc1,x,x,x,x,22µM*
CCCC12CN3CC(CCC)(CN(C1)C3c1ccc(OCc3ccccc3)cc1)C2=O (stereo not given),-7,x,x,x,-2%
CCn1nnc(NC(=O)c2cccnc2)n1,-11,4%,i,-22%,2%
CCc1ccc(OC(C)c2nc(-c3ccc(-n4cccc4)cc3)no2)cc1 (stereo not given),-5,x,x,x,1%
COCCNc1c2c(nc3c(-c4ccccc4)c(C)nn13)CCCC2,-28,35µM*,i,7%,-3%
COc1ccc(NC(=O)c2ccc(-c3nc(CSc4ccc(C)cc4)c(C)o3)cc2)cc1Cl,x,x,x,x,4%
CC(CCc1ccccc1)NC(=O)COC(=O)c1ccc(S(C)(=O)=O)c([N+](=O)[O-])c1 (stereo not given),-89*,u,i,3%[15.4 µM],0%
Cc1cc(-c2ccc(C(C)C)c(S(=O)(=O)Nc3cc(C)on3)c2)on1,-65*,-27%,i,u,1%
COc1ccc(NC(=O)Cn2c(=O)n(-c3ccc(OC)cc3)c(=O)c3ccc(C(=O)NCc4ccc(C)cc4)cc32)cc1,x,x,x,x,13%
COc1cc(-c2cc(C(=O)Nc3ccc(S(N)(=O)=O)cc3)c3ccccc3n2)cc(OC)c1OC,-11,u,i,u,2%
CCOc1ccc(-c2nc3ccccc3c(=O)o2)cc1,7,4%,i,-3%[15.4 µM],0%
O=C(COc1ccccc1F)Nc1cc(S(=O)(=O)Nc2cccc(Cl)c2)ccc1O,4,35µM*,i,30%,-3%
CCOC(=O)C(=O)N(Nc1ccc(C)cc1)c1ccc(C)cc1,-68*,-9%,i,u,4%
Cc1cccc(N2CCN(C(=O)Cn3c(=O)c4cccn4c4ccc(F)cc43)CC2C)c1 (stereo not given),-12,x,x,x,8%
O=C(Nc1ccccc1)c1n[nH]c(Cn2cncn2)n1,6,2%,i,1%,3%
COc1nc(C)ccc1-c1noc(-c2ccccn2)n1,1,5%,x,2%,3%
COc1ccc(C2=C(Nc3ccc(C)cc3)c3ccccc3C2=O)cc1,-22,-3%,i,31%,1%
O=C1c2cc(S(=O)(=O)NCCO)ccc2-c2ccc(S(=O)(=O)NCCO)cc21,5,8%,i,0%[15.4 µM],4%
Cc1cc(NS(=O)(=O)c2ccc(Nc3nc(-c4ccc(C)c(C)c4)cs3)cc2)no1,12,22µM*,i,-7%,2%
CCc1ccc(S(=O)(=O)NCc2nc3cccnc3n2Cc2ccccc2Cl)cc1,-11,x,x,x,1%
COc1ccc(-c2c[n+](CC(=O)OC3CC(C)CCC3C(C)C)c3n2CCC3)cc1 (stereo not given),u,14%,i,-20%,-1%
COCCn1c(=S)[nH]c2cc(C(=O)N3CC(C)CC(C)C3)ccc2c1=O (stereo not given),8,-14%,i,u,-3%
SMILES,RXFP1 antag,gsp antag,Akt phos inh,gsp ag,RXFP1 agonist
CCc1cccc(NC(=O)CCCn2nc(C)c3c(C)n(-c4ccccc4)nc3c2=O)c1,-66*,-13%,i,13%,0%
Cc1ccc(C(=O)N2CCN(c3ccccc3)CC2)cc1S(=O)(=O)N1CCCC1,4,32µM*,-107%*,-40%,0%
CCN1C(=O)C2(C(C#N)=C(N)Oc3n[nH]c(COC)c32)c2ccccc21 (stereo not given),26,3%,i,-12%,1%
CC(C)Cn1c(N)c(C(=O)COC(=O)c2ccc(Br)cc2)c(=O)n(C)c1=O,-39,35µM*,i,u,x
Cc1cccc(NC(=O)C2CCN(S(=O)(=O)c3ccc(F)cc3)CC2)c1C,-5,x,x,x,4%
O=C(N/N=C/c1cn(Cc2ccccc2)c2ccccc12)c1cc(O)cc(O)c1,17,19%,i,-7%,5%
O=C(NCc1ccccc1Cl)C(=O)NCC(c1ccco1)S(=O)(=O)c1cccs1 (stereo not given),-26,x,x,x,0%
CCCOc1ccc(/C=N/NC(=O)c2nnn(-c3nonc3N)c2-c2cccs2)cc1OC,-16,32µM*,i,-22%,2%
COc1ccc(NC(=O)c2ccc(-c3nn(C)c(=O)c4ccccc34)cc2)cc1,-12,-6%,i,-2%[15.4 µM],1%
Cc1cc(C)n(-c2ccc(C(=O)Nc3ccc(C)c(S(=O)(=O)N4CCOCC4)c3)cc2)n1,-23,35µM*,i,-1%[15.4 µM],-2%
Cc1c(Cl)cccc1NC(=O)Nc1ccc2snnc2c1,x,x,x,x,0%
COc1ccccc1CCC(=O)NC1CCCN(c2ccc(C(F)(F)F)cn2)C1 (stereo not given),-99*,-8%,i,32%,0%
CSc1ccc2c(c1)C(N1CCN(C)CC1)Cc1ccc(F)cc1S2 (stereo not given),u,4%,i,24%,x
COc1cccc2c3c(c(=O)[nH]c12)CCC(C)(C)O3,-2,6%,i,-21%,1%
O=c1c(-c2nnc(SCc3ccc(Cl)cc3Cl)o2)cccn1Cc1ccccc1,0,u,-94%*,8%,6%
O=C(c1ccc(N2CCCC2)c([N+](=O)[O-])c1)N1CCN(S(=O)(=O)c2ccc(Cl)cc2)CC1,-64*,-5%,i,-5%[15.4 µM],0%
CCn1cc(/C=C(\NC(=O)c2ccc(OC)c(OC)c2)C(=O)NCCCn2ccnc2)c2ccccc21,x,x,x,x,-3%
COc1ccc(OC)c(NC(=O)CN2C(=O)C3(OCCCO3)c3ccccc32)c1,0,7%,i,20%,1%
Cc1oc(-c2ccc(C(=O)Nc3cccc(C(F)(F)F)c3)cc2)nc1CSc1ccccc1,-5,x,x,x,13%
O=C1C=CC2(O[C@H](c3ccccc3)[C@@H](c3ccccc3)O2)[C@H](Sc2ccccc2O)C1,-99*,-13%,i,-7%,x
Cc1cccc(-n2nnnc2S(C)(=O)=O)c1,-84*,x,x,x,0%
CC(C)(C)OC(=O)N1CCC(c2c(C(=O)N3CCN(c4ccccc4F)CC3)cnn2-c2ccccc2Cl)CC1,-5,x,x,x,-1%
S=C(NCc1ccco1)N/N=C/c1ccc(Cl)cc1,-13,10%,i,-45%,0%
Cc1ccc(-c2nnc(N3CCCCC3)c3ccccc23)cc1,-11,35µM*,i,-33%,4%
CCn1c(SCC(=O)Nc2ccc(F)cc2)nnc1C1CC1,-10,5%,i,9%,0%
COC(=O)c1cc2c(s1)c1cnn(Cc3ccccc3F)c(=O)c1n2C,x,x,x,x,3%
COc1ccc(N2C3=C(C(=O)CC(C)(C)C3)C(c3ccccc3OC)C3=C2CC(C)(C)CC3=O)cc1,-21,28µM*,i,u,-1%
COc1ccc(C(=O)Nc2ccc(Nc3ccccc3)cc2)cc1[N+](=O)[O-],3,28µM*,i,-11%,-1%
